Molecules are shown by their SMILES. About 83,000 compounds went through this panel and 20% of them were active in at least one assay; those are over-represented in the sample as a whole.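 Plates (96-well) were seeded with cells, treated with compound at one concentration, and incubated for 48 hours before percent growth was determined.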 A number with no mark means an inactive call. The source made the active and inactive calls. How the source made its calls: active means growth percent below 10; inactive means the rest.

In the test the test system is OVCAR-3 ovarian. Kind of test: NCI-60 one-dose screen, 48 h (100 = growth as untreated, 0 = no growth, -100 = all killed). To be noted: 10 µM.
In the case of `CC(=O)Nc1nc(-c2ccc(N3CCN(C)CC3)c(NS(=O)(=O)c3cccc4c(N(C)C)cccc34)c2)cs1`, the growth was 78.9%.
In the case of `CN1CCN(Cc2ccc(C(=O)Nc3cccc(Nc4ccc5cc(O)ccc5n4)c3)cc2C(F)(F)F)CC1`, the growth was -58.9% (active).
As for `O=C(c1ccc(O)cc1)C1[C@H](c2ccccc2Br)[C@@H](c2ccccc2)NC12C(=O)Nc1ccc(Br)cc12` (stereo partly specified), the growth was 7.23% (active).
In the case of `Brc1ccc(/C=N/Nc2ncnc3sc4c(c23)CCN(Cc2ccccc2)C4)cc1`, the growth is 33%.
Next, `O=C(c1ccc(O)cc1)C1[C@H](c2ccc(Br)cc2)[C@@H](c2ccccc2)NC12C(=O)Nc1ccccc12` (stereo partly specified): 15%; `O=c1[nH][nH]c(Nc2ccccc2)c1N=Nc1ccc(F)cc1`: 103%; `Cc1ccc(-c2nc3ccc(C(=O)N=Nc4c(O)[nH]c5ccc(Cl)cc45)cc3[nH]2)cc1`: -47.2% (active).
Next, `COc1ccc(C(=O)Nc2ccc(-c3ccc4c(c3)NC(=O)/C4=C\c3ccc[nH]3)cc2)cc1`: 9.86% (active); `CNCc1cccc2c1OCCCCCC[C@@](C)(O)CC1(CC1)S(=O)(=O)c1ccc(cc1)-c1cnc(N)c(n1)C(=O)N2`: -91.1% (active); `COc1cccc2nc(Nc3ccc(F)c(NC(=O)c4ccc(CN5CCN(C)CC5)c(C(F)(F)F)c4)c3)ccc12`: -33.3% (active).
For `CCOC(=O)C1NN(c2ccc(S(N)(=O)=O)cc2)c2nc3nc(-c4cccs4)cc(-c4cccs4)c3c(=O)n21` (stereo unspecified), the growth is 89.9%.
Next, `O=C1Nc2cc(Cl)ccc2/C1=C/c1cccc(OCc2ccc(Br)cc2F)c1`: -39% (active); `O=C(c1ccc(Cl)cc1)C1[C@H](c2ccccc2Br)[C@@H](c2ccccc2)NC12C(=O)Nc1ccc(Br)cc12` (stereo partly specified): -8.88% (active).
Then `O=c1[nH]n(C(=S)N/N=C/c2ccc(F)cc2)c(=O)c2ccccc12`, with 32.5%.
Regarding `CC1(C)CC[C@]2(C(=O)O)CC[C@]3(C)C(=CC[C@@H]4[C@@]5(C)C/C(=C/c6ccncc6)[C@H](O)C(C)(C)[C@@H]5CC[C@]43C)[C@@H]2C1`, the growth is 40.9%.
Next, `CC1(C)CC[C@]23CC[C@]4(C)[C@H](CC[C@@H]5[C@@]6(C)CC[C@H](N)C(C)(C)[C@@H]6CC[C@]54C)[C@H]2[C@H]1OC3=O`: -81% (active); `C#CCNC(=O)[C@]12CCC(C)(C)C[C@H]1C1=CC[C@@H]3[C@@](C)(CCC#N)[C@H](C(=C)C)CC[C@@]3(C)[C@]1(C)CC2`: 91.8%.
Turning to `COC1CC(Cn2cc(COc3ccc4ccc(=O)oc4c3)nn2)C(OCc2ccccc2)C(OCc2ccccc2)C1OCc1ccccc1` (stereo unspecified), the growth is 125%.
For `Cc1cccc2cc(-c3cc(-c4ccccc4)nc(=O)[nH]3)c(Cl)nc12`, the growth is 91.4%.
For the molecule `Cc1ccc(CSc2nc(-c3ccc(F)cc3)c(C#N)c(=O)[nH]2)cc1`, the growth was 102%.
On to `O=C1Nc2cc(-c3ccc(NC(=O)c4cccc([N+](=O)[O-])c4)cc3)ccc2/C1=C/c1ccc[nH]1`, for which the growth was 99.4%.
As for `C=C(C)[C@@H]1CC[C@]2(COP(=O)(OCC)OCC)CC[C@]3(C)[C@H](CC[C@@H]4[C@@](C)(CCCN)[C@H](C(=C)C)CC[C@]43C)[C@@H]12`, the growth is 24.2%.
Next, `O=C(CS(=O)(=O)c1oc(-c2ccc(Cl)cc2)nc1S(=O)(=O)c1ccc(Cl)cc1)N1CCOCC1`: 6.83% (active); `CN1CCN(c2ccc(Nc3nc(NCCCNC(=O)c4ccc(Cl)cc4)c4sccc4n3)cc2)CC1`: 109%; `CN1CCN(c2ccc(Nc3nc(NCCNC(=O)c4ccc(C(F)(F)F)cc4)c4sccc4n3)cc2)CC1`: 27.8%.
Regarding `O=C(NCCCCC(c1ccc(F)cc1)c1ccc(F)cc1)NCCCc1cccnc1`, the growth was 26.5%.
Next, `O=C(c1ccc(Cl)cc1)C1[C@H](c2ccc(Br)cc2)[C@@H](c2ccccc2)NC12C(=O)Nc1ccc(Br)cc12` (stereo partly specified): -89.7% (active).
Then `COc1ccc2[nH]c(O)c(N=NC(=O)COc3ccc(NC(=O)Nc4ccc(Cl)cc4)cc3)c2c1`, with -30.6% (active); and `CONC[C@]1(C)C=C2C(=O)[C@](C)(O)C3(CC3)C(C)=C2[C@H]1O`, with -20.4% (active).
Then `COC[C@@H](CC(C)C)N=C1NC(=O)/C(=C/c2ccc3ncoc3c2)N1`, with -26.3% (active).
`O=C(c1ccc(Cl)cc1)C1[C@H](c2ccccc2Br)[C@@H](c2ccccc2)NC12C(=O)Nc1ccccc12` (stereo partly specified): the growth was 10.5%.

The values above are taken from PubChem BioAssay (NCI).
